Data reported in PubChem BioAssay (Tox21).
Results filed as inconclusive are left out. A call without a number means that no potency is given here. Activity calls are given as the source filed them. The call rests on the fitted dose curve.

Assay: p53 small molecule agonists, cell-based qHTS assay with rat liver microsomes: qHTS cell viability counter screen (AID 1963580); further: nearly all actives have a fitted effect of over 45% in size
Details: p53RE-bla HCT-116 + rat microsomes, ATP viability, 16 h; series mostly up to 66 µM
Text: National Center for Advancing Translational Sciences [NCATS]
Division of Preclinical Innovation [DPI]
U.S. Environmental Protection Agency [EPA]
National Institutes of Environmental Health Sciences [NIEHS]
National Toxicology Program [NTP]
U.S. Food and Drug Administration [FDA]
p53, a tumor suppressor protein, is activated following cellular insult, including DNA damage and other cellular stresses. The activation of p53 regulates cell fate by inducing DNA repair, cell cycle arrest, apoptosis, or cellular senescence. The activation of p53, therefore, is a good indicator of DNA damage and other cellular stresses. The CellSensor p53RE-bla HCT-116 cell line contains a stably integrated beta-lactamase reporter gene under control of the p53 response elements. The activation of the reporter gene under culture conditions can be detected by fluorescence intensity. This cell line was used to screen the Tox21 10K compound library in the condition of presence of rat liver microsomes and to identify agonists that activate the p53 signaling pathway after in vitro metabolic activation (Ooka et al., Archive of Toxicology 96:1975-1987, 2022). The cytotoxicity of the Tox21 compound library against the p53 RE-bla HCT-116 cell line was tested in parallel by measuring the intra cellular ATP content in the same wells.
Tox21 Assay Protocol Summary:
The p53RE-bla cells were dispensed at 4,000cells/3ul/well in 1536-well black-clear bottom plates. After the assay plates were incubated at 37 C, 5% CO2 incubator for 5 hours, 23 nL of compounds dissolved in DMSO, positive controls or DMSO only was transferred to the assay plate. Following compound addition, 3 uL of rat liver microsomes (Molecular Toxicology, Boone, NC) at final concentration of 0.5 mg/mL and 1uL of B-Nicotinamide adenine dinucleotide 2'-phosphate (NADPH) at final concentration of 0.5 mg/mL were transferred to the assay plate. The plates were incubated at 37 C for 16 hours. 1 uL of LiveBLAzer detection mixture was added to each well and the plates were incubated at room temperature in the dark for 2 h. Fluorescence intensity at 460 and 530 nm emission and 405 nm excitation were measured by an Envision plate reader. For cell viability readout that measures cytotoxicity, 4 ul/well of CellTiter-Glo reagent was added into the assay plates using a Flying Reagent Dispenser. After 30 min incubation at room temperature, the luminescence intensity in the plates was measured using a ViewLux plate reader.
Potency means the concentration at half of the fitted maximal effect.

Question: For `N#Cc1c(Cl)cccc1Cl`, which Potency is on record?
Answer: inactive

Question: With `N#CC(O)c1ccccc1` (stereo not given) as the molecule, how does the Potency read?
Answer: inactive

Question: For `C[C@]12Cc3cn[nH]c3C[C@@H]1CC[C@@H]1[C@@H]2CC[C@@]2(C)[C@H]1CC[C@]2(C)O`, which Potency is on record?
Answer: inactive

Question: Which Potency does the source give for `CN1CCC(O)(c2ccc(F)cc2)C(C(=O)c2ccc(F)cc2)C1` (stereo not given) here?
Answer: inactive

Question: Which Potency does the source give for `CCOC(=O)NC(=S)Nc1ccccc1NC(=S)NC(=O)OCC` here?
Answer: inactive

Question: With `C=CC[C@]1(O)CC[C@H]2[C@@H]3CCC4=CC(=O)CCC4=C3C=C[C@@]21C` as the molecule, how does the Potency read?
Answer: inactive

Question: With `CCCCCC[N+](=O)[O-]` as the molecule, how does the Potency read?
Answer: inactive

Question: For `CNC(=O)CSP(=O)(OC)OC`, which Potency is on record?
Answer: inactive

Question: With `Cc1ccn2nc(S(=O)(=O)Nc3c(F)cccc3F)nc2n1` as the molecule, how does the Potency read?
Answer: inactive

Question: For `CC1N=C(N)OC1c1ccccc1` (stereo not given), which Potency is on record?
Answer: inactive

Question: For `CCSC(=O)N(CC)C1CCCCC1`, which Potency is on record?
Answer: inactive

Question: With `CC1Sc2c(C(=O)O)c(=O)c3cc(F)c(N4CCNCC4)cc3n21` (stereo not given) as the molecule, how does the Potency read?
Answer: inactive

Question: With `Nc1ccccc1-c1ccccc1` as the molecule, how does the Potency read?
Answer: inactive

Question: For `CC(C)c1c(CN(C)C(C)Cc2ccccc2)n(C)n(-c2ccccc2)c1=O` (stereo not given), which Potency is on record?
Answer: inactive

Question: With `CC1(C)COP(Oc2ccccc2)OC1` as the molecule, how does the Potency read?
Answer: inactive

Question: With `Brc1cccc(-c2ccccc2)c1` as the molecule, how does the Potency read?
Answer: inactive

Question: For `CCCCN(CCCC)C(=S)S`, which Potency is on record?
Answer: inactive

Question: Which Potency does the source give for `Cc1cc(C)cc(OP(=O)(Oc2cc(C)cc(C)c2)Oc2cc(C)cc(C)c2)c1` here?
Answer: inactive

Question: With `CCC(C)Br` (stereo not given) as the molecule, how does the Potency read?
Answer: inactive

Question: For `OC(Cc1ccccc1Cl)(Cn1[nH]cnc1=S)C1(Cl)CC1` (stereo not given), which Potency is on record?
Answer: inactive

Question: With `O=C(Oc1ccc(Br)cc1)N1CCN2CCC1CC2` as the molecule, how does the Potency read?
Answer: inactive

Question: For `O=C(O)COc1nc(Cl)c(Cl)cc1Cl`, which Potency is on record?
Answer: inactive

Question: With `CCSC(=O)Cl` as the molecule, how does the Potency read?
Answer: inactive

Question: Which Potency does the source give for `CC(=O)Nc1ccc2c(c1)Cc1ccccc1-2` here?
Answer: inactive

Question: With `c1cncc([C@@H]2CCCCN2)c1` as the molecule, how does the Potency read?
Answer: inactive

Question: With `N#Cc1cc(I)c(O)c(I)c1` as the molecule, how does the Potency read?
Answer: 45.8 µM (active)

Question: Which Potency does the source give for `C/C(=C\c1ccccc1)[N+](=O)[O-]` here?
Answer: 36.3 µM (active)

Question: For `Oc1c(Cl)cccc1Cl`, which Potency is on record?
Answer: inactive

Question: For `O=C(CBr)Nc1ccc(Cl)cc1C(=O)c1ccccc1F`, which Potency is on record?
Answer: inactive

Question: With `CCCSP(=O)(OCC)Oc1ccc(Br)cc1Cl` (stereo not given) as the molecule, how does the Potency read?
Answer: inactive

Question: For `CC(C)[C@@H](Nc1ccc(C(F)(F)F)cc1Cl)C(=O)OC(C#N)c1cccc(Oc2ccccc2)c1` (stereo not given in full), which Potency is on record?
Answer: inactive

Question: Which Potency does the source give for `CC(C)(C)c1ccc(OP(=O)(Oc2ccccc2)Oc2ccccc2)cc1` here?
Answer: inactive

Question: Which Potency does the source give for `O=[N+]([O-])c1cccc2c([N+](=O)[O-])cccc12` here?
Answer: inactive

Question: With `Cl/C=C\Cl` as the molecule, how does the Potency read?
Answer: inactive

Question: For `CC(C)(C)c1ccc(CSc2cnn(C(C)(C)C)c(=O)c2Cl)cc1`, which Potency is on record?
Answer: inactive

Question: Which Potency does the source give for `CCSCc1ccccc1OC(=O)NC` here?
Answer: inactive

Question: For `CCCCCOC(=O)c1ccccc1C(=O)OCCCCC`, which Potency is on record?
Answer: inactive

Question: Which Potency does the source give for `CCCCN(CCCC)C(=S)[S-].CCCCN(CCCC)C(=S)[S-].[Ni+2]` here?
Answer: inactive

Question: Which Potency does the source give for `Cc1nc(N)nc(N)n1` here?
Answer: inactive

Question: With `O=C(O)c1cccc(Cl)c1` as the molecule, how does the Potency read?
Answer: inactive
